Laboratory results taken from PubChem BioAssay (NCATS).
Inconclusive results are not listed. Activity calls are given as the source filed them. Unless noted, the call rests on the fitted dose curve; in most records, active means well fitted cell-killing curve with a large enough effect; inconclusive means small, poorly fitted or top-dose-only effect; inactive means flat fitted curve, though single readings scatter.

Columns and labels:
[1] = Cell Viability - LYMP2-023 (AID 975);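 further: cellular ATP measured by luciferase luminescence as viability proxy; series mostly up to about 92 µM; plate controls were DMSO only for no effect and 92 µM tetraoctylammonium bromide control for full effect; nearly all actives have a fitted effect of over 55% in size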
How it was run: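 Steps: seed 2500 human lymphoblastoid cells per well, incubate 5 hr at 37 C, add compound for 24 hr at 37 C, add CellTiter-Glo, hold 30 min at room temperature, read luminescence. AC50 derived by Hill modelling.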

[2] = Cell Viability - LYMP2-025 (AID 976);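 further: series mostly up to about 92 µM; plate controls were DMSO only for no effect and tetraoctylammonium bromide control for full effect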
How it was run: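 Acute cytotoxicity is scored as a concentration-dependent fall in intracellular ATP, measured by luciferase luminescence, in human lymphoblastoid LYMP2-025 cells exposed to compound for 24 hours at 37 C. AC50 values come from standard Hill fits.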

[3] = Cell Viability - LYMP2-002 (AID 977);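 further: series mostly up to about 92 µM; compound exposure lasted 24 h at 37 °C; plate controls were DMSO only for no effect and 92 µM tetraoctylammonium bromide for full effect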
How it was run: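 Human lymphoblastoid cells, 2500/well, complete medium; 5 h 37 C settle; compound 24 h 37 C; CellTiter-Glo, 30 min RT; luminescence. Decrease in ATP = cytotoxicity; AC50 via Hill equation.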

[4] = Cell Viability - LYMP2-007 (AID 979);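 further: cells exposed to compound for 24 h before reading; 0% = DMSO only and the negative end = 92 µM tetraoctylammonium bromide; nearly all actives have a fitted effect of over 60% in size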
How it was run: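 Cells are seeded at 2500 per well and rested 5 hr. Compounds are then added over a concentration series for 24 hr at 37 C. CellTiter-Glo is added for 30 min at room temperature before luminescence reading.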

[5] = Cell Viability - LYMP2-008 (AID 980); further: on the % scale 0 is the no-effect control and ±100 the full control effect; nearly all actives have a fitted effect of over 60% in size
How it was run: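 Cells seeded at 2500/well and rested 5 hr at 37 C; compounds added over a concentration range and incubated 24 hr at 37 C; CellTiter-Glo added, 30 min at room temperature; luminescence read and AC50 fitted with Hill model.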

[6] = Cell Viability - LYMP2-010 (AID 981); further: on the % scale 0 is the no-effect control and ±100 the full control effect; nearly all actives have a fitted effect of over 55% in size
How it was run: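 Steps: seed 2500 LYMP2-010 cells per well; incubate 5 hr at 37 C; add compound; incubate 24 hr at 37 C; add CellTiter-Glo, wait 30 min at room temperature; read luminescence. Concentration-response fitted to Hill equation for AC50.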

[7] = Cell Viability - LYMP2-012 (AID 982);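 further: cellular ATP by luciferase luminescence where a drop means cytotoxicity; cells exposed to compound for one day before reading; 0% = DMSO only and full loss = 92 µM tetraoctylammonium bromide; nearly all actives have a fitted effect of over 55% in size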
[8] = Cell Viability - LYMP2-014 (AID 983);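 further: series mostly up to about 92 µM; plate controls were DMSO only for no effect and 92 µM tetraoctylammonium bromide for full effect; nearly all actives have a fitted effect of over 50% in size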
How it was run: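 Cells are plated at 2500/well and left 5 hr at 37 C. Compounds are added across a concentration range and incubated 24 hr at 37 C in complete medium. CellTiter-Glo is added, and luminescence is read after 30 min at room temperature.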

[9] = Cell Viability - LYMP2-016 (AID 984); further: on the % scale 0 is the no-effect control and ±100 the full control effect; nearly all actives have a fitted effect of over 55% in size
How it was run: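 Cells were seeded at 2500 per well and rested 5 hr before a 24 hr compound exposure at 37 C. Viability was then gauged as cellular ATP by luciferase luminescence, with AC50 values fitted to the Hill equation.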

[10] = Cell Viability - LYMP2-018 (AID 985);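 further: plate controls were DMSO only for no effect and tetraoctylammonium bromide at 92 µM for full effect; nearly all actives have a fitted effect of over 50% in size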
How it was run: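 Seed 2500 lymphoblastoid cells per well, incubate 5 hr at 37 C, add compound and incubate 24 hr at 37 C, add CellTiter-Glo, wait 30 min at room temperature, then read luminescence.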

[11] = Cell Viability - LYMP2-020 (AID 986)
How it was run: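 Seed 2500 cells per well and incubate 5 hr at 37 C. Add compounds at a concentration series and incubate 24 hr at 37 C. Add CellTiter-Glo, wait 30 min at RT, read luminescence, and fit a Hill curve for AC50.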

[12] = Cell Viability - LYMP2-022 (AID 987)
How it was run: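 Cells were seeded at 2500 per well, rested 5 hr at 37 C, and treated with titrated compounds for 24 hr at 37 C. Cellular ATP was then quantified by luciferase luminescence, and AC50 values were derived from Hill-modelled concentration-response curves.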

[13] = Cell Viability - LYMP2-024 (AID 988);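 further: plate controls were DMSO only for no effect and 92 µM tetraoctylammonium bromide for full effect; nearly all actives have a fitted effect of over 60% in size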
How it was run: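 qHTS cytotoxicity, human lymphoblastoid line, complete medium; 24 h cpd treatment, 37 C; CellTiter-Glo ATP luminescence readout; tetraoctylammonium bromide positive control; AC50 via Hill fit.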

[14] = Cell Viability - LYMP2-026 (AID 989); further: on the % scale 0 is the no-effect control and ±100 the full control effect; nearly all actives have a fitted effect of over 50% in size
How it was run: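 Cells are seeded at 2500 per well and held 5 hr at 37 C. Compounds are added in concentration series for 24 hr, then CellTiter-Glo reagent is applied and luminescence read.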

[15] = Cell Viability - LYMP1-002 - Assay at 24 hr (AID 993); further: on the % scale 0 is the no-effect control and ±100 the full control effect
How it was run: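 Acute toxicity is measured as concentration-dependent loss of cellular ATP in a human lymphoblastoid line (Coriell LYMP1-002) after 24 h treatment in complete medium. ATP is quantified by luciferase luminescence and AC50 derived by Hill modelling.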

[16] = Cell Viability - LYMP1-002 - Assay at 40 hr (AID 994);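 further: 0% = DMSO only and full inhibition = 92 µM tetraoctylammonium bromide; nearly all actives have a fitted effect of over 60% in size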
How it was run: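 Cells are plated at 2500 per well and rested 5 hr at 37 C. Compounds are added and incubated 40 hr at 37 C. CellTiter-Glo reagent is added for 30 min at room temperature before luminescence is read.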

[17] = molecular target: Estrogen receptor (Homo sapiens) (UniProt P03372); assay: qHTS assay for small molecule antagonists of estrogen receptor alpha signaling (AID 588513; active means well fitted curve in the direction sought with a large enough effect in the signal ratio, with a control signal flat, not every such curve was filed as active; the % refers to the signal ratio; further: on the % scale 0 is the no-effect control and ±100 the full control effect)
Estrogen receptor (Homo sapiens), sequence (P03372 whole entry, looked up): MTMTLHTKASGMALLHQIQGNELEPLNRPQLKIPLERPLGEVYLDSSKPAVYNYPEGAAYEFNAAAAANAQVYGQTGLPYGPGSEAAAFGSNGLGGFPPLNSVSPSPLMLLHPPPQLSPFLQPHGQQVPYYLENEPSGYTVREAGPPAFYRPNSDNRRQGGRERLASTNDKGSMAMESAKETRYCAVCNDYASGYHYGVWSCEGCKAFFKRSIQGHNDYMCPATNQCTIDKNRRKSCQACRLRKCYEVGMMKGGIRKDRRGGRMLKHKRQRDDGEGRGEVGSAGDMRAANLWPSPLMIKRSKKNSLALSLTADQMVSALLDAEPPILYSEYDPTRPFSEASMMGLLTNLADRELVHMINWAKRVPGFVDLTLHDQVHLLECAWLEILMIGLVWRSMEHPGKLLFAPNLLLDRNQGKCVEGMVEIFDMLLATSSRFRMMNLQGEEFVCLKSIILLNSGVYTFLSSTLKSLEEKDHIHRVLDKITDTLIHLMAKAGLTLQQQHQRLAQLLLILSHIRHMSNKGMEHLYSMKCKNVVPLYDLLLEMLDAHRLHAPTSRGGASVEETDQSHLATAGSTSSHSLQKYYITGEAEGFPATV
How it was run: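 Fluorescence from CCF4 substrate after 2 h at room temperature gave reporter activity; cells had been exposed to compound and 0.5nM 17-beta-estradiol for 18 h at 37 C. Hill-equation fitting yielded IC50 and maximal response.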

[18] = molecular target: Estrogen receptor (Homo sapiens) (UniProt P03372); assay: qHTS assay for small molecule agonists of estrogen receptor alpha signaling (AID 588514; calls by dose curve;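 further: 0% = vehicle only and 100% = reference agonist; nearly all actives have a fitted effect of over 70% in size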)
How it was run: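 Efficacy is expressed against 20 nM 17-beta-estradiol (100%) and DMSO basal (0%); EC50 from Hill equation. Assay: beta-lactamase reporter in ER-alpha-UAS-bla HEK 293 cells, 18 h compound incubation, CCF4 detection.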

[19] = molecular target: Bile acid receptor (Homo sapiens) (UniProt Q96RI1); assay: qHTS assay for small molecule antagonists of farnesoid X receptor signaling (AID 588526; calls by dose curve; further: on the % scale 0 is the no-effect control and ±100 the full control effect)
Bile acid receptor (Homo sapiens), sequence (Q96RI1 whole entry, looked up): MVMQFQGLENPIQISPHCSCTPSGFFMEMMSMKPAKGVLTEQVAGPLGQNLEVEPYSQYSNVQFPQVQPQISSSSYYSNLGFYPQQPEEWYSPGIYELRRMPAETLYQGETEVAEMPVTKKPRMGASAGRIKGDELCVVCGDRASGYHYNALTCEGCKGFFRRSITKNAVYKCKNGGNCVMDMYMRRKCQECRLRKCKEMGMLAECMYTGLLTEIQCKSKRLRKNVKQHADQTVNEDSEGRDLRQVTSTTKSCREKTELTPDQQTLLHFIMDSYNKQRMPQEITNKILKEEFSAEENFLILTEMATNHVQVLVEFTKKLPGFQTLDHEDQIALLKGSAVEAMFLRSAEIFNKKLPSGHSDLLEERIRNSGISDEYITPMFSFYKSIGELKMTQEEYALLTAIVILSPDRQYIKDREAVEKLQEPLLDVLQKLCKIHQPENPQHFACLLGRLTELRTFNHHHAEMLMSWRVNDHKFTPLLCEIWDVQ
How it was run: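 Antagonist mode: titrated compounds tested against chenodeoxycholic acid stimulation (normalized to 50 uM CDCA and DMSO) in GeneBLAzer HEK293T cells for 16 h. Beta-lactamase read by CCF4 fluorescence; IC50 from Hill fits.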

[20] = molecular target: Glucocorticoid receptor (Homo sapiens) (UniProt P04150); assay: qHTS assay for small molecule agonists of glucocorticoid receptor signaling (AID 588532; active means well fitted curve in the direction sought with a large enough effect in the signal ratio, with a control signal flat; the % refers to the signal ratio;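 further: 100% = dexamethasone at 0.1 µM and 0% = DMSO only wells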); conditions: HeLa MMTV-bla, beta-lactamase ratio, agonist, 18 h; stronger effect = higher value; percent of dexamethasone control, DMSO zero
Glucocorticoid receptor (Homo sapiens), sequence (P04150 whole entry, looked up): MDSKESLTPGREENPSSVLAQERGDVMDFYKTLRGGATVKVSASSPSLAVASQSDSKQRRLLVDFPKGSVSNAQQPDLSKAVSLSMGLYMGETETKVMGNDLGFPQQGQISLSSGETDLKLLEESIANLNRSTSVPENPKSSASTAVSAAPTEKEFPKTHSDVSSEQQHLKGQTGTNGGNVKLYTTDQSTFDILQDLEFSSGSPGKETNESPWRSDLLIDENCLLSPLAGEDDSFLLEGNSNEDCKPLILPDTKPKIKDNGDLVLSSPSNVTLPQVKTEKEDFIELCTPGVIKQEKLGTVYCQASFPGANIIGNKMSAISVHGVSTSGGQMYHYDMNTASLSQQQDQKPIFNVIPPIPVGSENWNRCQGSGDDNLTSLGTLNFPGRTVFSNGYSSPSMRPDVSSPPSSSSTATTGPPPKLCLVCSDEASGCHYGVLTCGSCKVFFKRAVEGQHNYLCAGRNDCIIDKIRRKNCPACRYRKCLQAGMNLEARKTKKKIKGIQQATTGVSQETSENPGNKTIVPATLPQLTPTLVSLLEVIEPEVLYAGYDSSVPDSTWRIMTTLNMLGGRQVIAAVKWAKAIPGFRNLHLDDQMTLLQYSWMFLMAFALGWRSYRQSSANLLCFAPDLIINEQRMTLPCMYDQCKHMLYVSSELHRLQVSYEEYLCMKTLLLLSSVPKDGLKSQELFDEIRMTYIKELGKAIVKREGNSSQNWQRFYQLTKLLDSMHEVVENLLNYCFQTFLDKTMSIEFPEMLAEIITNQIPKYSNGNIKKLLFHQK
How it was run: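 MMTV-bla HeLa beta-lactamase reporter cells in 1% charcoal/dextran FBS medium, compounds up to 92 uM for 18 h at 37 C, CCF4 readout; normalized to 0.1 uM dexamethasone (100%), EC50 and efficacy from Hill fits.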

[21] = molecular target: Glucocorticoid receptor (Homo sapiens) (UniProt P04150); assay: qHTS assay for small molecule antagonists of glucocorticoid receptor signaling (AID 588533; active means well fitted inhibition curve with a large enough effect in the signal ratio, with a control signal flat, not every such curve was filed as active; the % refers to the signal ratio;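 further: cells stimulated with 2 nM dexamethasone as agonist; on the % scale 0 is the no-effect control and ±100 the full control effect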)
How it was run: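 Antagonist-mode qHTS: compound titrations added to GRE-bla HeLa cells, then dexamethasone 2 nM final; 18 h, 37 C. CCF4 FRET fluorescence normalized to dexamethasone and DMSO; IC50 from Hill fit.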

[22] = qHTS assay for small molecule antagonists of peroxisome proliferator-activated receptor delta signaling (AID 588535; active means well fitted inhibition curve with a large enough effect in the signal ratio, with a control signal flat, not every such curve was filed as active; the % refers to the signal ratio;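 on max response: cells co-treated with a PPAR-delta agonist as stimulator during compound exposure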); conditions: HEK293T PPARd-UAS-bla, beta-lactamase FRET ratio, 18 h; 460 nm channel
How it was run: (§1)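 Fluorescence from CCF4-loaded GeneBLAzer PPAR-delta-UAS-bla HEK293T cells (2 hrs RT loading) quantified reporter inhibition after an 18 hr, 37 C compound exposure across a titration.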

[23] = molecular target: Peroxisome proliferator-activated receptor delta (Homo sapiens) (UniProt Q03181); assay: as above
Peroxisome proliferator-activated receptor delta (Homo sapiens), sequence (Q03181 whole entry, looked up): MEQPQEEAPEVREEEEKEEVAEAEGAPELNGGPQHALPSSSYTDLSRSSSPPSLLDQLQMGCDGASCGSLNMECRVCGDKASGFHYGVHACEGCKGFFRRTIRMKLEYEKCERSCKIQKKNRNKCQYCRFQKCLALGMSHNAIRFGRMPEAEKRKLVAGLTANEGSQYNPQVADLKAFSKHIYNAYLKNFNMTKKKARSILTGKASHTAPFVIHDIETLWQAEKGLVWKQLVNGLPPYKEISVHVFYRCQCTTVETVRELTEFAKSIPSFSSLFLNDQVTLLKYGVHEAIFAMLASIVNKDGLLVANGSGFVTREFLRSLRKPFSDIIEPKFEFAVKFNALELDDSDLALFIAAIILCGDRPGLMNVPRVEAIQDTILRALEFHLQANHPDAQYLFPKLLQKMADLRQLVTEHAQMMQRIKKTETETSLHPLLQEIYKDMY
How it was run: as §1

[24] = molecular target: Peroxisome proliferator-activated receptor gamma (Homo sapiens) (UniProt P37231); assay: qHTS assay for small molecule agonists of peroxisome proliferator-activated receptor gamma signaling (AID 588536; active means well fitted curve in the direction sought with a large enough effect in the signal ratio, with a control signal flat, not every such curve was filed as active; the % refers to the signal ratio;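 further: 0% = DMSO basal wells and 100% = rosiglitazone at 2 µM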)
Peroxisome proliferator-activated receptor gamma (Homo sapiens), sequence (P37231 whole entry, looked up): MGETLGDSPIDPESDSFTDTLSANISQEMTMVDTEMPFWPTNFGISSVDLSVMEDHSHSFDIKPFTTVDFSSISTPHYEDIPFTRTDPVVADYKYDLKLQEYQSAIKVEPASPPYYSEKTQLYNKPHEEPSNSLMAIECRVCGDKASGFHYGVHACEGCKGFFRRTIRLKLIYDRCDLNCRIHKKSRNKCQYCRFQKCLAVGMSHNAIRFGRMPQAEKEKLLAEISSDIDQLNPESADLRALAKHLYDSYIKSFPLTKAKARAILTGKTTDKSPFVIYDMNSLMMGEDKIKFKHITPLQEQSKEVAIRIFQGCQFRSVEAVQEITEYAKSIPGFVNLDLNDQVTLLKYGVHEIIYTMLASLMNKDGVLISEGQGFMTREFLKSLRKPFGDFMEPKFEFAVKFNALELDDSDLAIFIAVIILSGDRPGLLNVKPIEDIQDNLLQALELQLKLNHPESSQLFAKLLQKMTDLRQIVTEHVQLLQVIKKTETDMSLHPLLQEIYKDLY
How it was run: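 Cells were plated and held 6–6.5 h at 37 C, then compounds were added as a titration series. After a further 16 h, CCF4 dye was loaded for 2 h at room temperature and emission at 460/530 nm recorded.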

Cc1cccc(O)c1C
inactive: Potency [1] | Potency [2] | Potency [3] | Potency [4] | Potency [5] | Potency [6] | Potency [7] | Potency [8] | Potency [9] | Potency [10] | Potency [11] | Potency [12] | Potency [13] | Potency [14] | Potency [15] | Potency [16] | Potency [17] | outcome [18] | Potency [19] | activation [20] 5.02% | Potency [21] | outcome [23] | outcome [24]
-7.79%: max response [22]
